Measurements taken from PubChem BioAssay AID651592 (Sanford-Burnham Center for Chemical Genomics, 2012).
The source made the active and inactive calls.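 The calls were made as follows: active = NF-kB reporter IC50 at most 10 µM, IL-8 IC50 within fivefold of it with bacterial filtrate but not with TNF-alpha; inactive = the rest.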

Assay: inhibitors of NFkB activation in CF airway cells, SAR follow-up, KKLEB cells, panel, IL8 HTRF, NFkB-GFP (AID 651592);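 also: immortalized cystic fibrosis airway epithelial KKLEB cells with an NF-kB GFP reporter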
Details: PAF/TNFa-induced NFkB-GFP / IL8 HTRF, CF-PAF assay, mean of runs

SMILES	outcome
O=C(Nc1ccc(N2CCN(C(=O)c3ccccc3)CC2)cc1)c1ccccc1	inactive
O=C(Nc1ccc(N2CCN(C(=O)c3ccccc3)CC2)cc1)c1ccncc1	inactive
O=C(Nc1ccc(N2CCN(C(=O)c3ccc(F)cc3)CC2)cc1)c1cccc(Br)c1	inactive
O=C(Nc1ccc(N2CCN(C(=O)c3ccccc3Cl)CC2)cc1)c1ccncc1	inactive
O=C(Nc1ccc(N2CCN(C(=O)c3ccc(F)cc3)CC2)cc1)c1cc(Br)cc(Br)c1	inactive
O=C(Nc1ccc(N2CCN(C(=O)c3ccccc3Cl)CC2)cc1)c1cccc(Br)c1	inactive
CCOc1ccc(NCc2cc3c(C(C)(C)C)nn(-c4ccc(Cl)cc4)c3[nH]c2=O)cc1	inactive
O=C(Nc1ccc(N2CCN(C(=O)c3ccccc3)CC2)cc1)c1ccccn1	inactive
O=C(Nc1ccc(N2CCN(C(=O)c3ccccc3Cl)CC2)cc1)c1ccccc1	active
CCOc1ccc(NCc2cc3c(-c4ccc(F)cc4)nn(-c4ccccc4)c3[nH]c2=O)cc1	active
O=C(Nc1ccc(N2CCN(C(=O)c3ccccc3F)CC2)cc1)c1cc(Br)cc(Br)c1	inactive
O=C(Nc1ccc(N2CCN(C(=O)c3ccc(F)cc3)CC2)cc1)c1cncc(Br)c1	active
O=C(Nc1ccc(N2CCN(C(=O)c3ccc(F)cc3)CC2)cc1)c1cccnc1	inactive
O=C(Nc1ccc(N2CCN(C(=O)c3ccccc3)CC2)cc1)c1cccc(Br)c1	inactive
O=C(Nc1ccc(N2CCN(C(=O)c3ccccc3)CC2)cc1)c1cccnc1	inactive
O=C(Nc1ccc(N2CCN(C(=O)c3ccc(F)cc3)CC2)cc1)c1ccccc1	inactive
O=C(Nc1ccc(N2CCN(C(=O)c3ccc(F)cc3)CC2)cc1)c1ccncc1	inactive
O=C(Nc1ccc(N2CCN(C(=O)c3ccccc3)CC2)cc1)c1cc(Br)cc(Br)c1	inactive
